Assay results published in PubChem BioAssay AID743182 (Broad Institute, 2013).
The source made the active and inactive calls.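 How the source made its calls: active means cell killing with a fitted half-maximal concentration at most twice the top valid dose tested; inconclusive means flat curve with 30 to 70% signal loss, or poor fit; inactive means the rest.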

Assay: HEK293 cell cytotoxicity, dose response, cytotoxicity control, luminescence, dry powder, set 8 (AID 743182)
Conditions: HEK293T viability, CellTiter-Glo ATP luminescence, 72 h; series mostly up to 26 µM

SMILES | outcome
CSc1ccc(/C=N/NC(=O)c2ccc3nc[nH]c3c2)cc1 | inactive
O=C(N/N=C/c1c[nH]c2ccccc12)c1cccc(O)c1 | inactive
O=C(N/N=C/c1c[nH]c2ccccc12)c1cccs1 | inactive
